The subject of this test is VDR:RXRa (NR concentration 270 nM, RXRa partner concentration 90 nM). The test is described as follows: PBM binding z-score (relative to random genomic background probes); higher = stronger binding; sequences stand for … in GC…GCGATTGACAGCGTAGAATGAAGG
The protocol:
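Protein-binding microarray (Agilent 4x180K custom design, double-stranded 60-nt probes: 5' GC cap, 34-nt variable region, 24-nt constant primer region; full probe sequence given). Purified or IVT nuclear receptor:RXRα heterodimers (3:1 NR:RXRα, mostly 270:90 nM) or homodimers were incubated for 1 h in PBS with 2% milk and no ligand, then detected with Alexa488 antibodies. Fluorescence from o1-orientation probes (~5 replicates averaged) was converted to z-scores against 500 random hg19 background probes. Variable regions are seed direct-repeat (DR0–DR5) sites, all their single-nucleotide variants and half-site ablations.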
TCTCAGAGGACACGAAAGGTCAGAGCTCGACATC gave a PBM binding z-score of 3.62.

Regarding CTCGAAAGGTCGTGCTCAGGTCAGTATACCAAAC, the PBM binding z-score came out at 5.19.

Sequence ACTTACGGGTCAACGAGATTATAGCACGCGTATA displayed a PBM binding z-score of 5.

In turn, TCTCGTAGATCAATAGAGGTTAAGAAAGTGCGCT came in with a PBM binding z-score of 1.68.

The sequence CCTGCTGGGCCAAAAAGGTCATTGATGCCGATAA registered a PBM binding z-score of 4.84.

Regarding CGTCCAAGGTCGATGCTAGGTCAGTGAAAGCATT, the PBM binding z-score was found to be 2.26.

For TCATATAGGTAATACAAGTGAAAGTCGGCATCTA, the PBM binding z-score is 1.24.

CAAATTAGGTCAAAGGTCAAAGTCGAGCCAACCA returned a PBM binding z-score of 6.81.

Take TAACCAAGGTGAAGGTCGTTGATCCCTCTGTAGA: the PBM binding z-score amounted to 1.31.

In turn, TCTATTAGTTGAAAGGCAACCGACGAGTCCGTTT displayed a PBM binding z-score of 0.899.

In the case of CCTACTGGGCCAAACAGGTCATTGATGCCGATAA, the PBM binding z-score came out at 2.82.

With AGATTGAGGTTATACGTAGATCAGGGAAGAAAGT, the PBM binding z-score came to 1.23.

The sequence CGTCAAAGTTCAACTAAGGTAACGTCAAGCACGC registered a PBM binding z-score of 4.83.

GGAACGAGGGCAAGTTGATAGCTGAGTTTGATGG showed a PBM binding z-score of 0.643.

For the sequence GCATATAGGTTATACAAGGTGAAAGTCCGATTGT, the PBM binding z-score is 1.57.

As for ATCTCTAGGTAAAGATAGTACAGTGAATGCAAAT, the PBM binding z-score stood at 0.325.

Turning to ATCTCTAGGTAACAGGTTCAGTGAAAGAGAGGAC, the PBM binding z-score is 1.95.

Consider ACTTGCAGGCCAAGTTTGGGTCACTCAAACAAAG, for which the PBM binding z-score was found to be 0.755.

With CGTCAAAGTTCAACTTAGGTAACGTAAAGCACGC, the PBM binding z-score was determined as 4.56.

In the case of CCTTACGGGTCTCGAGGTTATAGCACGACGAGCG, the PBM binding z-score is 0.479.

For GCGACTGGGGCAAAGCAGGTTAACATAAGGTTGG, the PBM binding z-score is 0.364.

CCAGACCGGTGAAAGGTAACTCAGTCTGGTACGC came in with a PBM binding z-score of 0.137.

With AATATTAGTTGACTTAGGGCAACCGATACGACGC, the PBM binding z-score stood at 0.46.

For the sequence TCTAGTTGGTCAAAGGTTACACACTCGAAATGCG, the PBM binding z-score turned out to be 3.11.

Sequence CAGCCTAAGTCAGGGCCAGTATAGGAGGAACGTT came in with a PBM binding z-score of -0.626.

In turn, GCATATAGGTCATACAAGGTGAAAGTCCGATTGT gave a PBM binding z-score of 4.55.

ATATGTAGGTTAGCAGGGGTCATTCAGACTAGGC returned a PBM binding z-score of 6.33.

Consider TAGCCTAGGTCATGGGTCAGTATACCACGCGAAC, for which the PBM binding z-score was found to be 3.31.

Turning to GCTAGTTGGTCAGTACAAGGTCACACACCGGTCG, the PBM binding z-score turned out to be 3.24.

As for CGAACTAGATCAGAACAGGACAGTGAAGGATGAT, the PBM binding z-score was -0.438.

As for CCTAGTTGGTCAACGTCACACACGCTATAGGTAC, the PBM binding z-score stood at 0.309.

Sequence CCGAGTAGGTTATGGAGCATTCAGGCAACGGTGA came in with a PBM binding z-score of -0.239.

In the case of ACTATTAGTTGACTTCGGGCAACCGATACGACGC, the PBM binding z-score is 0.179.

For the sequence CCTACTGGGCCAAGAAAGGTCATTGATTCAGTGA, the PBM binding z-score was 3.68.

ACTATTAGTTGAGACGAGGGCAACCGGTAGGTTG returned a PBM binding z-score of 0.837.

Regarding CGTCCAAGGTCAATGCTAGGTGAGTGAAAGCATT, the PBM binding z-score was 3.69.

Consider GCAGCTAGGTCAACTGATGGTCAGCTAAAGCTCG, for which the PBM binding z-score turned out to be 1.19.

As for ATCTCTAGGTAAGAGTTCAGTGAATCCCGAGGAT, the PBM binding z-score came to 2.22.

The sequence AGAACGAGGGCACGCTGAGTTGATAGGAGAGTAG registered a PBM binding z-score of 2.04.

On to GATACCGGGTCAAGGCCAGAGTACGCGTATTGAT, for which the PBM binding z-score was 3.11.

These data come from the supplement of paper PMC6555819.
